In PubChem BioAssay (EPA / NIEHS):
Values joined by “and” are separate entries in the source; they are usually repeats but may differ in a detail not shown here. Equal entries are not always repeated. Some compounds were tested as several samples or in several runs, with calls that do not always agree. Active and inactive are the calls of the source. The calls were made as follows: active = hit-call score of the fitted dose curve at least 0.9, where 1 is the maximum; inactive = score below 0.9.

How the values were obtained:
[1] = ATG_NFI_CIS: Attagene CIS-FACTORIAL HepG2 Assay for human Nuclear Factor I (NFI) (AID 2282989); conditions: HepG2 cis-regulatory reporter, NFI response element transcription; actives raise or lower the signal
In short: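 Transient MRTU transfection of HepG2 → 24 h chemical dosing → total RNA, oligo(dT) RT → PCR, 6-FAM primer extension, HpaI cut → capillary electrophoresis. Endpoint fitted bidirectionally relative to DMSO.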

[2] = biological target: Myc proto-oncogene protein (Homo sapiens) (UniProt P01106); assay: ATG_Myc_CIS: Attagene CIS-FACTORIAL HepG2 Assay for human Myelocytomatosis (Myc) Proto-Oncogene Transcription Factor (AID 2282990); conditions: HepG2, Attagene cis-reporter transcription factor activity; actives raise or lower the signal
Myc proto-oncogene protein (Homo sapiens), sequence (P01106 whole entry, looked up): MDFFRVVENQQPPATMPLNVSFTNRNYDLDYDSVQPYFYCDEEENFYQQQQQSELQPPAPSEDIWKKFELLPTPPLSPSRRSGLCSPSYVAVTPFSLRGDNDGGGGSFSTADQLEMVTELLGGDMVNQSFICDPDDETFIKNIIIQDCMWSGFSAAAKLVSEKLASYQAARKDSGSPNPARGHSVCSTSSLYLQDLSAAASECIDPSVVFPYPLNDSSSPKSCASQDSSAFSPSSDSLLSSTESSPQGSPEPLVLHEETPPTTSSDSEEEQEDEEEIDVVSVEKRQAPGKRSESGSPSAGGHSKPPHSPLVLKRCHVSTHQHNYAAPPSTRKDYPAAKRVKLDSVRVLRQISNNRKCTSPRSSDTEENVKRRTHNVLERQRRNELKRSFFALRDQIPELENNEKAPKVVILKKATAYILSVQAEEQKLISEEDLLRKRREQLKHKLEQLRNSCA
In short: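 Cells of the HepG2 human liver line bear multiple cis-driven reporter transcription units. Reporter mRNA after 24 h exposure is reverse-transcribed, amplified, labelled and resolved by capillary electrophoresis, with gain- or loss-of-signal fitting relative to DMSO.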

[3] = ATG_NF_kB_CIS: Attagene CIS-FACTORIAL HepG2 Assay for human Nuclear Factor Kappa B (NF-kB) (AID 2282991); conditions: HepG2 Attagene cis-factorial NF-kB reporter mRNA; actives raise or lower the signal
In short: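 Endogenous transcription factor activity in HepG2 was captured via cis-regulated reporter constructs; after 24 h dosing, reporter mRNA was reverse-transcribed, amplified, fluorescently labelled and sized by capillary electrophoresis, with activity fitted bidirectionally relative to DMSO.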

[4] = ATG_NRF2_ARE_CIS: Attagene CIS-FACTORIAL HepG2 Assay for human Nuclear Factor Erythroid 2 Related Factor 2 (NFR2) response to Antioxidant Response Elements (ARE) (AID 2282992); conditions: HepG2 Attagene ARE/NRF2 reporter, transcription factor activity; actives raise or lower the signal;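 as to AC50: reporter mRNA level measured by RT-PCR and capillary electrophoresis fluorescence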
In short: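 HepG2 cells transiently transfected with multiplexed cis-element reporter constructs, 24 h after chemical dosing; reporter mRNA quantified by RT-PCR, fluorescent primer extension, HpaI digestion and capillary electrophoresis. Bidirectional fit relative to DMSO.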

[5] = ATG_Oct_MLP_CIS: Attagene CIS-FACTORIAL HepG2 Assay for human Octamer-Binding Transcription Factor (Oct) (AID 2282993); conditions: HepG2 Attagene cis-factorial Oct reporter, mRNA; actives raise or lower the signal
In short: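 Transient MRTU transfection of HepG2 → 24 h compound treatment → RNA isolation, reverse transcription, PCR → 6-FAM primer extension, HpaI digest → capillary electrophoresis. Activity fitted both directions against DMSO.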

[6] = biological target: Cellular tumor antigen p53 (Homo sapiens) (UniProt P04637); assay: ATG_p53_CIS: Attagene CIS-FACTORIAL HepG2 Assay for human p53 Transcription Factor (AID 2282994); conditions: HepG2 p53 cis-element reporter, Attagene mRNA; actives raise or lower the signal
Cellular tumor antigen p53 (Homo sapiens), sequence (P04637 whole entry, looked up): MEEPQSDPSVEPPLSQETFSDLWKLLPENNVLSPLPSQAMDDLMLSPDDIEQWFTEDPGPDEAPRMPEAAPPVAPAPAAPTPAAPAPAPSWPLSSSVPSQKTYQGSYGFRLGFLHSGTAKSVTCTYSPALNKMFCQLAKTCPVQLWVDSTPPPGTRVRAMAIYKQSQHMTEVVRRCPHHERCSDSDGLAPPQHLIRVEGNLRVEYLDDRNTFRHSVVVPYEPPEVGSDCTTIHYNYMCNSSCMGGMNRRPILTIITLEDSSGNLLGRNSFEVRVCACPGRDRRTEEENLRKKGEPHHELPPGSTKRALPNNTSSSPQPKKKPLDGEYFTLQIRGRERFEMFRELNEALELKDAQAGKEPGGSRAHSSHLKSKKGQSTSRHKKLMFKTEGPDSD
In short: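 HepG2 cells transiently transfected with cis-regulated multiple reporter transcription units, dosed 24 h. Reporter mRNA measured by RT-PCR, 6-FAM primer extension, HpaI digestion and capillary electrophoresis; bidirectional fit relative to DMSO.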

[7] = BSK_3C_TissueFactor: BioMAP Diversity Plus: 3C Assay for Tissue Factor Biomarker Activity (AID 2282997); conditions: BioMAP 3C HUVEC, tissue factor biomarker readout; actives raise or lower the signal
In short: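 ELISA read-out of Tissue Factor levels on human umbilical vein endothelium collected 24 h after chemical dosing. Gain or loss of signal was fitted relative to DMSO.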

[8] = BSK_3C_uPAR: BioMAP Diversity Plus: 3C Assay for Urokinase-type plasminogen activator receptor (uPAR) Biomarker Activity (AID 2282998); conditions: BioMAP 3C HUVEC, uPAR biomarker ELISA; actives raise or lower the signal
In short: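 ELISA readout of uPAR on human vascular endothelium (umbilical vein primary cells), taken 24 h after chemical dosing. Increases and decreases are both fitted relative to DMSO vehicle.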

[9] = BSK_3C_VCAM1: BioMAP Diversity Plus: 3C Assay for Vascular cell adhesion molecule 1 (VCAM1) Biomarker Activity (AID 2282999); conditions: BioMAP 3C HUVEC, VCAM1 ELISA, cytokine-stimulated; actives raise or lower the signal
In short: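 Endothelial cells from human umbilical vein are treated with test chemical. At 24 h, VCAM-1 is measured by ELISA, and responses in either direction are fitted relative to DMSO.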

[10] = BSK_4H_Eotaxin3: BioMAP Diversity Plus: 4H Assay for Eotaxin 3 Biomarker Activity (AID 2283000); conditions: primary human endothelial cells (HUVEC); actives raise or lower the signal
In short: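 Chemicals were added to human umbilical vein endothelium cultures, and Eotaxin-3 was quantified by ELISA at 24 h. Values were derived by bidirectional fitting with DMSO serving as negative control and activity baseline.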

Measured: AC50

O=c1n(CCO)c(=O)n(CCO)c(=O)n1CCO
inactive: [1] | [2] | [3] | [4] | [5] | [6]

CC=CCO
inactive: [1] | [2] | [3] | [4] | [5] | [6]

Cc1ccc2c(c1)C(=O)c1ccccc1C2=O
inactive: [1] | [2] | [5] | [6]
active: [3] 6.48 µM | [4] 10.5 µM

C=CCOCC(O)CCl (centres undefined)
active: [4] 63 µM
inactive: all other assays above

CO[Si](CCC1CCC2OC2C1)(OC)OC (centres undefined)
inactive: [1] | [2] | [3] | [4] | [5] | [6]

O=C1OC(=O)c2cc(Oc3ccc4c(c3)C(=O)OC4=O)ccc21
inactive: [1] | [2] | [3] | [4] | [5] | [6]

O=P(O)(O)Oc1ccccc1
inactive: [1] | [2] | [3] | [4] | [5] | [6]

CC(C)=CCCC(C)C=O (centres undefined)
inactive: [1] | [2] | [3] | [4] | [5] | [6]

CC=C1CC2C=CC1C2 (centres undefined)
inactive: [1] | [2] | [5] | [6]
active: [3] 100 µM | [4] 45.9 µM

C1=CCCC1
inactive: [1] | [2] | [3] | [4] | [5] | [6]

CC(C)c1ccc(C=O)cc1
inactive: [1] | [2] | [3] | [4] | [5] | [6]

C=COCCCC
inactive: [1] | [2] | [3] | [4] | [5] | [6]

C/C=C\C/C=C/CCCCCCCCOC(C)=O
active: [3] 42.8 µM | [4] 26.8 µM | [5] 39.5 µM | [6] 162 µM | [7] 9.54 µM | [9] 26 µM | [10] 28.9 µM
inactive: [1] | [2] | [8]

N#[N+]c1ccc2c(S(=O)(=O)[O-])cccc2c1O
inactive: all assays above

CCOC(=O)c1ccccc1C(=C1C=C(Br)C(=O)C(Br)=C1)c1cc(Br)c(O)c(Br)c1
active: [1] 22.4 µM | [3] 43 µM | [5] 53.1 µM | [6] 48.3 µM | [7] 18.6 µM and 9.69 µM | [8] 20 µM and 17.9 µM | [9] 22.9 µM and 21.4 µM | [10] 22.7 µM and 23 µM
inactive: [2] | [4]

CCCC(C)CCC(C)=O (centres undefined)
inactive: [1] | [2] | [3] | [5] | [6]

NC(=O)c1ccccc1O
inactive: [1] | [2] | [3] | [5] | [6]

CC(=O)c1ccc2c(c1)CCCC2
inactive: [1] | [2] | [3] | [5] | [6]

C#CC1(O)CC[C@H]2[C@@H]3CCC4=CCCC[C@@H]4[C@H]3CC[C@@]21C (some centres undefined)
active: [4] 22 µM | [6] 33.4 µM | [7] 8.34 µM | [8] 9.84 µM | [9] 10.4 µM | [10] 11.1 µM
inactive: [1] | [2] | [3] | [5]

Cc1ccc(N)c([N+](=O)[O-])c1
inactive: [1] | [2] | [4] | [5]

CC(C)CCCC(C)CC=O (centres undefined)
inactive: [1] | [2] | [3] | [5] | [6]

O=C1CCCN1CCO
inactive: all assays above

O=Nc1ccc(O)cc1
not listed: [6]
inactive: all other assays above

CCO[Si](CCCN=C=O)(OCC)OCC
inactive: all assays above

Cc1ccc([N+](=O)[O-])cc1S(=O)(=O)O
active: [2] 165 µM
inactive: [1] | [3] | [5] | [6]

CCOC(=O)NNc1nncc2ccccc12
inactive: [1] | [2] | [3] | [5] | [6]

CCCCC(CC)COCC1CO1 (centres undefined)
inactive: [1] | [2] | [3] | [4] | [5] | [7] | [8] | [9] | [10]
active: [10] 3.97 µM
